Data on 21 molecules can be found in PubChem BioAssay.

Each structure is given as a SMILES string.

The test in a line: viability loss of caspase-8 NB7 cells with TRAIL – with/without TRAIL, luminescence panel, confirmation (AID 651596). The conditions noted are these: NB7 neuroblastoma + caspase-8, without TRAIL, NB7 Caspase-8, without TRAIL, mean of runs, at 10 µM.
As for `CCN(CC)S(=O)(=O)c1cc(NC(=O)Cn2ncc(Cl)c(Cl)c2=O)ccc1C`, the activity was determined as 99.6%.

`CCN(CC)C(=O)c1nn(-c2ccccc2)c2c1C1CCC2(C)C1(C)C` (stereo unspecified): the activity amounted to 8.65%.

Turning to `C=C(C)c1cc2c(ccc3ccc(=O)oc32)o1`, the activity stood at 91%.

Turning to `COc1ccc(C2NN=C(c3ccc(C)cc3)S2)cc1OC` (stereo unspecified), the activity was 55%.

In the case of `COc1ccc(C(C(=O)NC2CCCCC2)N(C(=O)CCl)c2ccc(Cl)cc2)cc1` (stereo unspecified), the activity stood at 98.9%.

Turning to `CCOC(=O)c1nn(-c2ccc3c(c2)OCCO3)cc1O`, the activity was determined as 57%.

Turning to `O=C(/C=C/Nc1ccccc1C(F)(F)F)c1ccco1`, the activity was found to be 99.3%.

As to `O=C(c1ccc2c3n(nc2c1)-c1ccccc1CO3)N1CCCCC1`, the activity was 78.4%.

As for `COn1c(SCc2ccc(Cl)cc2)nc2ccccc2c1=O`, the activity stood at 47.9%.

`CC(C)c1ccc(-n2c(-c3ccccc3)c[n+]3c2CCc2ccccc2-3)cc1`: the activity was determined as 75.5%.

As for `CC(C)(C)OC(=O)NCc1ccc(NC(=O)c2nc[nH]c2C(=O)NCCCCNC(=O)c2[nH]cnc2C(=O)Nc2ccc(CNC(=O)OC(C)(C)C)cc2)cc1`, the activity turned out to be 96.2%.

On to `O=C(Cc1ccsc1-c1ccccc1)NO`, for which the activity is 72.3%.

`Cc1nn(-c2ccccc2)c(C)c1/C=N/NC(=O)c1cc(C23CC4CC(CC(C4)C2)C3)[nH]n1`: the activity was found to be 60%.

As to `Cc1cccc(Nc2nc(N)nc(CCl)n2)c1`, the activity was 96.8%.

For `O=C(N/N=C/C(Cl)=C/c1ccccc1)c1ccccn1`, the activity was 42.8%.

For the molecule `CCN(CC)S(=O)(=O)c1cc(C(=O)OCC(=O)Nc2ccc(-c3nc4ccc(C)cc4s3)cc2)ccc1F`, the activity stood at 74.2%.

Regarding `Fc1ccc(/C=N/Nc2nc(-c3cccnc3)nc3ccccc23)cc1`, the activity turned out to be 19.2%.

As for `Cc1ccc(NC(=S)c2nc3ccccc3[nH]2)cc1`, the activity came to 69.7%.

As for `CC(C)c1nnc(NC(=O)c2nc(S(=O)(=O)Cc3ccc(F)cc3)ncc2Cl)s1`, the activity came out at 41.8%.

As to `NC(c1csc(NC(=O)Nc2ccc(OC(F)(F)F)cc2)n1)C1CCCCC1` (stereo unspecified), the activity was found to be 92.2%.

As to `O=C(N/N=C\c1ccc(CNS(=O)(=O)c2ccc(Cl)cc2)o1)C(=O)Nc1ccc(Oc2ccccc2)cc1`, the activity was 91.1%.
